# Assay results published in PubChem BioAssay AID583 (Sanford-Burnham Center for Chemical Genomics, 2007).
# Several values for one entry are separate records, joined by “and”; a condition that tells them apart may be missing. Identical values can stand only once. Screen size: about 140,000 compounds; about 80 (0.06%) were called active. Rule as the data show it: active = displacement above about 50%; inactive = the rest. The entries come from a sample that favours actives as a whole. More than one record can exist for a structure, and the calls need not agree.
# Target: Heat shock 70 kDa protein 1A (Homo sapiens) (UniProt P0DMV8)
# Sequence (P0DMV8 whole entry, looked up): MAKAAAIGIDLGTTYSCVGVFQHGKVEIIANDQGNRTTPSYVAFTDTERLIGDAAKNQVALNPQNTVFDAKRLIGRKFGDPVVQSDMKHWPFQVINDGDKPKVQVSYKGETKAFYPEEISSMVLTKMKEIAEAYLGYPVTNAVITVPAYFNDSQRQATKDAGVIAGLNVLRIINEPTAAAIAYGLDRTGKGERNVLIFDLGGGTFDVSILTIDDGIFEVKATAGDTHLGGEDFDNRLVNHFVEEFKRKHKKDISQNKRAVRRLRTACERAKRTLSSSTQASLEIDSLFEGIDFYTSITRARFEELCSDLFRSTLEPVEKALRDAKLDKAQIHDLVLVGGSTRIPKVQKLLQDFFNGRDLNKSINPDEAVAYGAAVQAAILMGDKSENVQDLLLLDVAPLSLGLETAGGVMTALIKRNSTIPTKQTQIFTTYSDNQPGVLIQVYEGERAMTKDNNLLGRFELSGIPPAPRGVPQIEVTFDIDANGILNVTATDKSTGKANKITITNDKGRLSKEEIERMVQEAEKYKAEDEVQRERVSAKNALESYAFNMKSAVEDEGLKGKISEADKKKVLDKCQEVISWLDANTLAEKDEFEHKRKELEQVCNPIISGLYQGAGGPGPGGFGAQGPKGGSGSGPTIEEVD
# Experiment: Hsp70 inhibitors, probe displacement, primary screen, biochemical, fluorescence polarization (AID 583);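 also: plate controls were vehicle for no effect and reference ligand for full effect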
# Settings: mP, at 20 µM, stronger effect = higher value
row,Compound,displacement
1,CCOC(=O)c1c(C)[nH]c(C(=O)COC(=O)C(C)N2C(=O)C3CCCCC3C2=O)c1C (stereo not given),-1.9% (inactive)
2,COc1ccc(Cn2c3nc4ccccc4nc3c3c(=O)n(Cc4ccco4)cnc32)cc1,-6% (inactive)
3,Cc1cccc(-c2cc3nc(C)cc(NCCCN(C)C)n3n2)c1,4.1% (inactive)
4,Cn1c(CN2CCCCC2)nc2cc(NC(=O)c3ccccc3)ccc21,1.9% (inactive)
5,COc1ccc(CCNC(=O)CSc2nc3ccccc3o2)cc1OC,0.2% (inactive)
6,COc1ccc(C2Nc3ccccc3NC3=C2C(=O)CC(c2ccc(Cl)cc2)C3)cc1 (stereo not given),-0.1% (inactive)
7,Cc1c(C(=O)Nc2ccc(-c3nc4cc(Cl)ccc4o3)cc2)cccc1[N+](=O)[O-],-7% (inactive)
8,CCOc1ccc(-c2cc(OCC)c3c(C)oc(C)c3c(=[O+]CC)c2)cc1,-5.4% (inactive)
9,CCOC(=O)C(=O)Nc1ccc(F)cc1,5.5% (inactive)
10,CCN(CC)c1nc(C)cc(COC)c1C#N,2.1% (inactive)
11,Cc1cccc(C(NC(N)=O)c2ccccc2)c1 (stereo not given),0.4% (inactive)
12,Cc1c(C(=O)N2CCc3ccccc3C2)sc2nc(-c3ccccc3)cn12,0.5% (inactive)
13,O=C1N=c2ccccc2=C1c1sc(=Nc2ccccc2)n(-c2ccccc2)c1O,5.2% (inactive)
14,Cc1cc(N2C(=O)NC(=O)/C(=C\c3ccco3)C2=O)ccc1Br,40.3% (inactive)
15,O=C(N=Nc1c(O)n(Cc2ccccc2)c2ccccc12)c1ccccc1O,2.1% (inactive)
16,N#Cc1c2c(c(NCCCN3CCOCC3)n3c1nc1ccccc13)CCC2,3.4% (inactive)
17,O=C1/C(=C\c2ccc(-c3ccc([N+](=O)[O-])cc3)o2)SC(=S)N1c1ccc(O)cc1,1.6% (inactive)
18,COc1ccc2c(c1)C1C=CCC1C(C(=O)O)N2 (stereo not given),31.6% (inactive)
19,Nc1ccc2c(c1)C(=O)N(c1ccccc1)C2=O,8.5% (inactive)
20,CCOc1ccc(N2C(=O)/C(=C/c3ccc(OCc4cccc(C(=O)O)c4)cc3)C(=O)NC2=S)cc1,5.7% (inactive)
21,CCOC(=O)c1[nH]cnc1C(=O)Nc1ccccn1,-29.4% (inactive) and -2.5% (inactive)
22,CCc1ccccc1NC(=O)CN(c1ccc(OC)c(Cl)c1)S(C)(=O)=O,-3.3% (inactive)
23,CCOc1cccc(=[O+]CC)c2c(C)oc(C)c12,80.7% (active)
24,O=C1NC(=O)N(c2ccc(Cl)cc2)C(=O)/C1=C/c1ccc(I)o1,15.2% (inactive)

row,Compound,displacement
1,O=C(O)CCCN1C(=O)/C(=C/c2cccc(Br)c2)SC1=S,6.7% (inactive)
2,COc1ccc(CNC(=O)c2c(Cl)cccc2Cl)cc1,5.5% (inactive)
3,CCc1nnc(SCC(=O)N2CCCc3ccccc32)nc1CC,0.4% (inactive)
4,O=C(CCn1nnc2ccccc2c1=O)NCC1CCC(C(=O)O)CC1 (stereo not given),2% (inactive)
5,Cc1ccc(C)n1-c1ccc(Br)cc1C(=O)O,7.4% (inactive)
6,O=C1c2ccccc2C(=O)N1/N=C/c1ccc(O)cc1O,-1.5% (inactive)
7,O=C(Cn1nc(C(=O)O)c2ccccc2c1=O)NCC1CCCO1 (stereo not given),-0.7% (inactive)
8,CC1(C)C2CCC1(C)C(NC(=O)C1CC3c4ccccc4C1c1ccccc13)C2 (stereo not given),1.1% (inactive)
9,O=C(O)CCCCCN1C(=O)/C(=C/c2cccc(F)c2)SC1=S,-1.8% (inactive)
10,O=C(CCCC(=O)N1CCCCC1)NCc1ccco1,-1.6% (inactive)
11,O=C1NN(c2ccc(Cl)cc2)C(=O)/C1=C\c1ccc(-c2cccc(C(=O)O)c2)o1,16.5% (inactive)
12,O=C(NC1CC1)C1CCCN(C(=O)Nc2ccc(F)cc2)C1 (stereo not given),-7.5% (inactive)
13,CCN(CC)C(=O)CSc1nnc(CCN)o1,-0.4% (inactive)
14,Oc1[nH]c2ccccc2c1N=Nc1nc(-c2ccccc2)c2cc(Br)ccc2n1,-0.1% (inactive)
15,Cc1ccc(C)n1-c1ccc(OCC(=O)O)cc1,62.2% (active)
16,Cc1ccc2c(c1)C1C=CCC1C(C(=O)O)N2 (stereo not given),38.6% (inactive)
17,Cc1ccc(C(=O)O)cc1-n1c(C)ccc1C,67.8% (active)
18,CC(C)(C)c1ccc(OCC(=O)O)cc1,4.2% (inactive)
19,COc1ccc(Br)cc1/C=C/C(=O)Nc1cccc(NC(=O)c2ccccc2Cl)c1,-1% (inactive)
20,O=C1NC(=S)N/C1=C\c1ccc(-c2cc([N+](=O)[O-])ccc2Br)o1,51.2% (active)
21,COc1cc(OC)cc(C(=O)N2CCN(C(=O)c3cccc(F)c3)CC2)c1,2.3% (inactive)
22,Cc1ccc(-n2[nH]c(C)c(C=Nc3ccc(C)cn3)c2=O)cc1,2% (inactive)
23,Cc1c(C(=O)O)cccc1-n1c(C)ccc1C,51.1% (active)
24,O=C(CCc1ccccc1)Oc1ccc(Cl)cc1,0.9% (inactive)

row,Compound,displacement
1,O=C1NC(=S)N(c2ccccc2F)C(=O)/C1=C/c1ccc(I)o1,81.7% (active)
2,O=C(O)COc1ccc(N2C(=O)C=CC2=O)cc1,0.9% (inactive)
3,Cc1cc(C(=O)O)ccc1-n1c(C)ccc1C,61.3% (active) and 37.4% (inactive)
4,Cc1ccc(C)n1-c1ccc(Cl)cc1C(=O)O,104% (active)
5,CC(=O)Nc1ccccc1NC(=O)COc1ccc(Cl)cc1C,-3.3% (inactive)
6,NC(=O)c1c(NC(=O)CCN2C(=O)c3ccccc3C2=O)sc2c1CCC2,-3.3% (inactive)
7,O=C1NC(=O)/C(=C/c2c(F)cccc2Cl)S1,4.2% (inactive)
8,O=C1NC(=O)N(c2ccc(Br)cc2)C(=O)/C1=C/c1ccco1,54% (active)
9,CC1(C)OC(=O)C(=Cc2ccc(I)o2)C(=O)O1,97.3% (active)
10,CC(=O)OC(/C(O)=C(\C#N)c1nc2ccccc2[nH]1)c1ccccc1 (stereo not given),-1.2% (inactive)
11,CCc1ccc(N2C(=O)/C(=C/c3ccc(I)o3)C(=O)NC2=S)cc1,84.7% (active)
12,CC(=O)Nc1ccc(N2C(=O)c3cc4ccccc4cc3C2=O)cc1,5.1% (inactive)
13,C/C(=N\NC(=O)c1cc(-c2cccc([N+](=O)[O-])c2)n[nH]1)c1ccccc1O,-0.9% (inactive)
14,O=C1S/C(=C\c2cccs2)C(=O)N1c1cccc(Cl)c1,-1.3% (inactive)
15,O=C(N/N=C/c1ccccc1OCc1ccccc1)c1ccccc1O,6% (inactive)
16,O=C1C(=Cc2ccc(I)o2)C(=O)c2ccccc21,10.7% (inactive)
17,CC(=O)C(C(C)=O)c1c(Cl)c(O)c(O)c2c(C(=O)c3ccccc3)coc12,1% (inactive)
18,COc1ccc(/C=C/C(=O)Nc2nc(C)c(C)s2)cc1OC,-0.1% (inactive)
19,COc1cc(C(=O)O)c(-n2c(C)ccc2C)cc1OC,6.6% (inactive)
20,CN(c1ccc(C(=O)NC2CC2)cc1)S(=O)(=O)c1ccccc1,0.5% (inactive)
21,Nc1nnn(Cc2ccccc2)n1,-0.8% (inactive)
22,Cc1ccc(-c2ccccc2)n1-c1cccc(C(=O)O)c1,-1.8% (inactive)
23,COc1ccc(OC)c(C=NN2CCN(Cc3ccccc3Cl)CC2)c1,-1.8% (inactive)
24,CCOC(=O)c1c(C)nc(-c2ccccc2)nc1NC(C)=O,0.2% (inactive) and 7.4% (inactive)

row,Compound,displacement
1,Cc1ccc(C)c(S(=O)(=O)Nc2ccc3sc(C)nc3c2)c1,-3.2% (inactive)
2,Cn1c(O)c(/C=C2/C=CC=N2)c(=O)n(-c2ccccc2)c1=S,53% (active)
3,NC(=O)CN1CCOCCN(CC(N)=O)CCOCC1,-5% (inactive)
4,C=CCN1C(=O)/C(=C/c2cccc(OCc3ccccc3Cl)c2)SC1=S,0.3% (inactive)
5,CN(C)c1ccc(/C=N/N=C2/NC(=O)C(Cc3ccc(Cl)cc3)S2)cc1 (stereo not given),-3.1% (inactive)
6,Cc1ccc(N=C2NC(=O)/C(=C/c3ccc(O)c([N+](=O)[O-])c3)S2)cc1Cl,66.9% (active)
7,O=C1c2ccccc2C(=O)N1c1ccc2c(c1)C(=O)N(c1ccccc1)C2=O,4.1% (inactive)
8,Nc1ccc(S(=O)(=O)O)c2cccc(O)c12,34.1% (inactive) and 73.7% (active)
9,Cc1ccc(N2C(=O)C3CC=C(c4ccccc4)CC3C2=O)cc1 (stereo not given),-0.4% (inactive)
10,Cc1c(NS(=O)(=O)c2cc(Cl)ccc2Cl)cccc1[N+](=O)[O-],-2.4% (inactive)
11,Cc1c(Cl)ccc2c1NC(C(=O)O)C1CC=CC21 (stereo not given),95.7% (active)
12,CCN(CC)S(=O)(=O)c1ccc2oc(Nc3ccc4c(c3)OCCO4)nc2c1,0.7% (inactive)
13,S=c1[nH]nc(-c2cccc(Cl)c2)n1-c1ccccc1,4% (inactive)
14,Cc1csc(NC(=O)c2ccc([N+](=O)[O-])cc2Cl)n1,5.8% (inactive)
15,O=C1N=c2ccccc2=C1c1s/c(=N/N=C2/C(=O)Nc3ccccc32)n(-c2ccc(O)cc2)c1O,93.6% (active)
16,Cc1c(C#N)c2nc3ccccc3n2c(=O)/c1=C/c1sc2ccccc2c1O,2.1% (inactive)
17,CCN(CC)CCn1c2ccccc2n2cc(C(C)(C)C)nc12,0% (inactive)
18,O=C(O)CCCCCCCCCCN1C(=O)/C(=C/c2cccc(Br)c2)SC1=S,56.6% (active)
19,O=C1N/C(=N/N=C/c2ccccc2)SC1Cc1ccccc1Cl (stereo not given),-1.4% (inactive)
20,Cc1ccc(-c2ccccc2)n1-c1ccc(O)c(C(=O)O)c1,4.2% (inactive)
21,CCn1cc(Br)c(C(=O)Nc2ccc(OC)cc2)n1,8.2% (inactive)
22,Nc1cc(S(=O)(=O)O)cc2cccc(S(=O)(=O)O)c12,4.7% (inactive)
23,CC(=O)NS(=O)(=O)c1ccc(NC(=O)c2ccccc2F)cc1,6% (inactive)
